# Records with an inconclusive call do not appear. Active and inactive are the calls of the source. Calls follow the shape of the dose curve; as a rule, active = well fitted cell-killing curve with a large enough effect in the repeat runs; inconclusive = weak or mixed curves, or effect the other way; inactive = flat fitted curve, though single readings scatter. Where a SMILES comes first, the peptide text is derived from it. [ ]: non-standard residue; d: D form. pGlu = O=C1CC[C@@H](C(=O)O)N1
# Experiment: qHTS assay to identify small molecule antagonists of the constitutive androstane receptor (CAR) signaling pathway - cell viability counter screen (AID 1224837); also: nearly all actives have a fitted effect of over 45% in size
# Conditions: HepG2-CYP2B6-hCAR viability, CellTiter-Fluor, 23 h, co-treated with 50 nM CITCO; series mostly up to 92.4 µM; activity change, negative = cytotoxicity: at the top concentration
# Description: National Center for Advancing Translational Sciences [NCATS]
# NIH Chemical Genomics Center [NCGC]
# U.S. Environmental Protection Agency [EPA]
# National Institutes of Environmental Health Sciences [NIEHS]
# National Toxicology Program [NTP]
# U.S. Food and Drug Administration [FDA]
# The constitutive androstane receptor (CAR) is a nuclear receptor which regulates multiple drug metabolizing enzymes (DMEs) and transporters. Activating CAR will generally increase the transcription and subsequent translation of CYP2B6 and CYP3A4. These two DMEs represent about 50% of the drug metabolizing potential in the body. When CAR is deactivated, the metabolizing potential in the body will decrease, subsequently increasing the toxicity in the body or lowering the therapeutic potential of a pro-drug. Recently, there have also been studies performed indicating CARs role in energy metabolism and cancer therapy. Therefore, inhibiting CARs activity could have a potential effect on diabetes and cancer. Identifying environmental toxins and compounds which modulate CAR, through the use of the Tox21 10K compound collection, will be an important step in determining the toxicity and potential therapeutic effects these factors will have on the human body. To differentiate true CAR antagonists from cytotoxic substances, the assay is multiplexed with a cell viability assay.
# Tox21 Assay Protocol Summary:
# A double-stable (hCAR and CYP2B6-2.2kb) transfected cell line, derived from human hepatoma (HepG2) cells, was utilized for the duration of the quantitative high-throughput screens. The HepG2-CYP2B6-hCAR cells were dispensed at 2500 cells/4 uL/well in 1536-well white solid bottom plates using a Multidrop Combi. After the assay plates were incubated at 37 C/5% CO2 for 4 hrs, 23 nL of compounds at 15 concentrations (from 5-48 columns) or positive control (from 1 to 4 columns) were transferred to the assay plates using a Pintool station. One uL of CITCO (final concentration = 50 nM) was added, using a Flying Reagent Dispenser, inside each well. After a 23 hr incubation period at 37 C/5% CO2, 1 uL of CellTiter-Fluor reagent was added into each well of the assay plates using a Flying Reagent Dispenser. The fluorescence intensity in the plates was then measured using a ViewLux plate reader.
# % is scaled to controls: 0 for no effect and ±100 for the full control effect.
row,SMILES,"activity change, negative = cytotoxicity"
1,CC1CCC(CO)CC1 (stereo not given),2.45% (inactive)
2,COc1c(N2CCNC(C)C2)c(F)cc2c(=O)c(C(=O)O)cn(C3CC3)c12 (stereo not given),2.65% [at 42.5 µM] (inactive)
3,NCCCC[C@H](N[C@@H](CCc1ccccc1)C(=O)O)C(=O)N1CCC[C@H]1C(=O)O,-2.4% [at 42.5 µM] (inactive)
4,C1CCC2(CCCCO2)OC1,4.52% (inactive)
5,CCCCCCCCN1CCCC1=O,-0.376% (inactive)
6,C[C@@H]1CCC[C@H](C)N1,2.53% [at 42.5 µM] (inactive)
7,CCC(=O)OCc1ccccc1,2.26% (inactive)
8,Cc1ccccc1N=C(N)N=C(N)N,7.63% (inactive)
9,COC(=O)C1=C(C)NC(C)=C(C(=O)OC(C)C)C1c1cccc2nonc12 (stereo not given),0.229% [at 42.5 µM] (inactive)
10,CCCCCCCCCCOc1cc2c(=O)c(C(=O)OCC)c[nH]c2cc1OCC,5.07% [at 8.39 µM] (inactive)
11,Nc1ccn([C@@H]2O[C@H](CO)[C@@H](O)C2O)c(=O)n1 (stereo not given in full),4.05% (inactive)
12,O=C1NC(=O)C2CC=CCC12 (stereo not given),0.232% (inactive)
13,CC(C(=O)O)c1cccc(Oc2ccccc2)c1 (stereo not given),0.644% [at 42.5 µM] (inactive)
14,CCCC(=O)O[C@]1(C(=O)CC)CC[C@H]2[C@@H]3CCC4=CC(=O)CC[C@]4(C)[C@H]3[C@@H](O)C[C@@]21C,-6.18% [at 42.5 µM] (inactive)
15,O=C(CO)[C@@H](O)[C@H](O)[C@H](O)CO,-1.49% (inactive)
16,COc1cc(-c2ccc(=O)[nH]n2)ccc1OC(F)F,0.774% [at 42.5 µM] (inactive)
17,CC(CC=O)CC(C)(C)C (stereo not given),4.86% (inactive)
18,C=C(C)C(=O)OCCOCCOCCOCCOC(=O)C(=C)C,-0.255% (inactive)
19,CC(=O)NC(=O)c1ccccc1O,10.2% [at 42.5 µM] (inactive)
20,CC[N+](CC)(CC)CCOc1cccc(OCC[N+](CC)(CC)CC)c1OCC[N+](CC)(CC)CC,1.47% [at 42.5 µM] (inactive)

row,SMILES,"activity change, negative = cytotoxicity"
1,CCO[Si](OCC)(OCC)c1ccccc1,-1.49% (inactive)
2,CCNS(=O)(=O)c1ccc(C)cc1,2.62% (inactive)
3,COc1cccc(OC)c1C(=O)N[C@@H]1C(=O)N2[C@@H]1SC(C)(C)[C@@H]2C(=O)O,2.81% [at 42.5 µM] (inactive)
4,O=C(O)c1cc(C(=O)O)cc(C(=O)O)c1,-2.43% (inactive)
5,Cc1ccnc(NS(=O)(=O)c2ccc(N)cc2)n1,6.05% [at 42.5 µM] (inactive)
6,CC(C)(C)OC(=O)c1cccc(N)c1,0.721% (inactive)
7,NC(=O)N1c2ccccc2CC(=O)c2ccccc21,5.71% [at 42.5 µM] (inactive)
8,CCNC(=O)[C@@H]1CCCN1C(=O)[C@H](CCCN=C(N)N)NC(=O)[C@H](CC(C)C)NC(=O)CNC(=O)[C@H](Cc1ccc(O)cc1)NC(=O)[C@H](CO)NC(=O)[C@H](Cc1c[nH]c2ccccc12)NC(=O)[C@H](Cc1cnc[nH]1)NC(=O)[C@@H]1CCC(=O)N1 ([pGlu]HWSYGLRP-NHEt),3.99% [at 42.5 µM] (inactive)
9,CC(C)(CCC(=O)O)C(=O)O,1.61% (inactive)
10,CC12CCC(C(=O)C1=O)C2(C)C (stereo not given),4.84% (inactive)
11,O=Cc1cccc(Br)c1,2.25% (inactive)
12,CC[C@H]1OC(=O)[C@H](C)[C@@H](O[C@H]2C[C@@](C)(OC)[C@@H](O)[C@H](C)O2)[C@H](C)[C@@H](O[C@@H]2O[C@H](C)C[C@H](N(C)C)[C@H]2O)[C@](C)(OC)C[C@@H](C)C(=O)[C@H](C)[C@@H](O)[C@]1(C)O,2.7% (inactive)
13,O=S(=O)(O)c1cccc2ccccc12,5.56% (inactive)
14,Cc1c(N)c(=O)n(-c2ccccc2)n1C,0.0478% [at 42.5 µM] (inactive)
15,NC(CCC(=O)O)C(=O)O (stereo not given),-0.191% (inactive)
16,CC(C)C1CCC(O)CC1 (stereo not given),1.8% (inactive)
17,C[C@@H]1C[C@H]2[C@@H]3C[C@H](F)C4=CC(=O)C(Cl)=C[C@]4(C)[C@@]3(F)[C@@H](O)C[C@]2(C)[C@@]1(O)C(=O)CO,4.11% [at 42.5 µM] (inactive)
18,CC(C)[C@H]1CC[C@@H](C)CC1=O,-1.41% (inactive)
19,COc1ccccc1OCC1CNC(=O)O1 (stereo not given),0.921% [at 42.5 µM] (inactive)
20,Cc1onc(-c2c(Cl)cccc2Cl)c1C(=O)Cl,13.4% [at 42.5 µM] (inactive)

# Source: PubChem BioAssay (Tox21)
